# Data taken from the supplement of paper PMC6555819.
# Test system: VDR:RXRa (NR concentration 270 nM, RXRa partner concentration 90 nM)
# Assay: PBM binding z-score (relative to random genomic background probes); higher = stronger binding; sequences stand for … in GC…GCGATTGACAGCGTAGAATGAAGG
# Procedure: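 Protein-binding microarray (Agilent 4x180K custom design, double-stranded 60-nt probes: 5' GC cap, 34-nt variable region, 24-nt constant primer region; full probe sequence given). Purified or IVT nuclear receptor:RXRα heterodimers (3:1 NR:RXRα, mostly 270:90 nM) or homodimers were incubated for 1 h in PBS with 2% milk and no ligand, then detected with Alexa488 antibodies. Fluorescence from o1-orientation probes (~5 replicates averaged) was converted to z-scores against 500 random hg19 background probes. Variable regions are seed direct-repeat (DR0–DR5) sites, all their single-nucleotide variants and half-site ablations.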
row,Sequence,PBM binding z-score
1,CCTAGTAGGTTACGAGGGGGCATTCAGTGCGAAT,5.12
2,CGAACTAGTTCAAGGACAGTGAATCTCCGCACGC,0.348
3,AGTCAAAGTTCAGCACGAGGTAACGTAAAGCACG,3.25
4,TAGCCTAGGTCAGATCGGGCCAGTCTACGCTATA,0.668
5,CCGAGTAGGTTACGAGGGGCCATTCAGTGCGAAT,3.09
6,CGAACTAGGTCACCAGTACAGTGAAGAGGTTGGA,2.27
7,CCTAGTTGGTCAAGGTCTCACACGCTATAGGTAC,0.578
8,CCATGTAGGTTAAGGGGGTCATTCAGTTTGAAAG,7.41
9,CTATGTAGGTTAAGGGGGTCAGTCAGTTTGAAAG,6.49
10,CCTACTGGGCCAAGGTCATAGATCAGTCAAAGCA,2.87
11,CCGAGTAGGTTGCGAGGGGGCATTCAGTGCGAAT,4.26
12,CGAACTAGGACACCAGGACAGTGAAGAGGTTGGA,-0.285
13,ACTTGGAGGACAAAGGTCAGAGCTACGCCAGTGA,3.58
14,CGTCCAAGGTCAATGCAAGGTCAGTGAAAGCATT,6.14
15,ATATGTAGGTTAAGGTCATTCAGAAAGTAGGGAA,4.69
16,TCGAGTAGGTTACGGGTGCATTCAGGGATGAAGA,3.53
17,CTATGTAGGTTAAGGGGGTTATTCAGTTTGAAAG,5.71
18,CGAACTAGGTCTCCAGGACAGTGAAGAGGTTGGA,-0.586
19,CGTTCAAGGTCATAGGAGGTCAGTGAAGACAGAT,6.67
20,TCTTGTAGATCAAAGCTTAAGAAAGCCGAAGCCT,-0.115

row,Sequence,PBM binding z-score
1,ATACGTAGGTTACATCCGGGTCATTCAGGCTATG,4.16
2,GCTGCTAGGTCAACTGATGGTGAGCTAAAGCTCG,1.13
3,ATCGAAAGGTCGAAAGTGAGTATACCCACCCGAA,2.18
4,TCGAGTGGGTTACGGGGGCATTCAGGGATGAAGA,4.27
5,CGCACTAGGTCACCAGGACAGTGAAGAGGTTGGA,1.87
6,GCTGCAAGGTCAACTGATGGTCAGCTAAAGCTCG,4.66
7,TCTCGGAGGACACGAAAGGTCAGAACTCGACATC,3.19
8,CGAACTAGGTCACCAGGACAGTGTAGAGGTTGGA,2.17
9,ATATGTAGGTAACATCCGGGTCATTCAGGCTATG,3.75
10,CGAACTAGGTCACCAGGACGGTGAAGAGGTTGGA,1.77
11,CCTTACGGGTAACTCCAGGTTATAGCATCGGAGT,0.375
12,ATCGGAAGGTCGAGGTGAGTATAGAGAAAGGGAA,1.31
13,GCTGCTAGGTCAGGATGGTCAGCTAACGGGTACG,0.56
14,TCGAGTAGGTTACGGTGGCATTCAGGGATGAAGA,0.16
15,CAAACTAGGTCAAAGGTCAAAGCCGAGCCAACCA,6.79
16,CCGAGTAGGTGACGAGGGGGCATTCAGTGCGAAT,4.37
17,ACAGACAGGTGAGTGAAGGTCACTCAGCTGGACG,2.73
18,CCGACGGGGGCAGAAAGGTTACCATACCATCCGG,4.49
19,TCGAGTAGGTTACGGGCGCATTCAGGGATGAAGA,-0.354
20,CCGAGTTGGTTACGAGGGGGCATTCAGTGCGAAT,4.32
